Experimental data published in PubChem BioAssay (EPA / NIEHS).
Where “and” joins values, the source holds several entries; their conditions need not be identical. Equal entries are not always repeated. Calls of active or inactive are those of the source. How the source made its calls: active means hit-call score of the fitted dose curve at least 0.9, where 1 is the maximum; inactive means score below 0.9.

assay: BSK_LPS_SRB: Viability Assessment in the BioMAP Diversity Plus: LPS Assay (AID 2283079); details: primary human HUVEC with PBMC;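 further: fitted in both directions against DMSO so loss or gain of signal counts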
Procedure: BSK_LPS is a cell-based, multiplexed-readout assay that uses umbilical vein endothelium and peripheral blood mononuclear cells, a human vascular primary cell co-culture, with measurements taken at 24 hours after chemical dosing in a 96-well plate.BSK_LPS_SRB is an assay component measured in the BSK_LPS assay. It measures 0.1% sulforhodamine related to cell death using Sulforhodamine staining technology.Data from the assay component BSK_LPS_SRB was analyzed into 1 assay endpoint. This assay endpoint, BSK_LPS_SRB, was analyzed with bidirectional fitting relative to DMSO as the negative control and baseline of activity. Using a type of viability reporter, gain or loss-of-signal activity can be used to understand changes in the signaling. Furthermore, this assay endpoint can be referred to as a primary readout, because this assay has produced multiple assay endpoints where this one serves a signaling function. To generalize the intended target to other relatable targets, this assay endpoint is annotated to the cell morphology intended target family, where the subfamily is cell conformation.
The levels of cell surface (or secreted, indicated by the prefix "s") biomarker endpoints were measured by ELISA. Overt cytotoxicity to cells in confluent adherent cultures (all systems other than the BT system) was assessed by measuring total protein levels using sulforhodamine B (SRB) staining in parallel cultures at the time of biomarker measurements, indicated as SRB endpoints. For proliferation assays for adherent cell types, individual cell types are cultured at sub-confluence and relative cell numbers quantified by SRB staining at time points optimized for each system (48 h: 3C and CASM3C systems; 72 h: BT and HDF3CGF systems; 96 h: SAg system). SRB was performed by staining cells with 0.1% SRB after fixation with 10% TCA and reading wells at 560 nm.Viability and proliferation of PBMC (T cells) was quantified by Alamar Blue reduction for the SAg and BT systems. For PBMC viability (referred to as PBMC Cytotoxicity within the assay endpoint names), cells were plated (75,000/well in a 96-well plate) and then chemical samples added for 1 h before addition of activators, SEB and TSST-1 (20 ng/mL final concentration each). Cells were incubated for 90 h. Then, Alamar Blue (20 uL/well) (Invitrogen, Cat DAL1100) was added for 6 h, and the plates were read with a fluorescence microplate reader at 546/580 nm (excitation/emission). For PBMC proliferation, cells were plated and activated as above but incubated for only 16 h prior to addition of Alamar Blue. Plates were read after 6 h.

Compound | outcome | AC50
COC(=O)c1ccccc1S(=O)(=O)NC(=O)Nc1nc(OC(F)F)cc(OC(F)F)n1 | inactive | 
CCCCOCCOCCOCc1cc2c(cc1CCC)OCO2 |  | 12.1 µM (active)
CCN(CC)C(=O)c1cccc(C)c1 | inactive | 
C#CCOC(=O)[C@@H](C)Oc1ccc(Oc2ncc(Cl)cc2F)cc1 | inactive | 
CCCOC(=O)NCCCN(C)C | inactive | 
COCCO | inactive | 
CN(C)C(=O)Nc1ccc(Cl)c(Cl)c1 | inactive | 
N[C@@H](Cc1cc(I)c(Oc2ccc(O)c(I)c2)c(I)c1)C(=O)O | inactive | 
CCCCCCC(C)OC(=O)COc1nc(F)c(Cl)c(N)c1Cl (stereo not given) |  | 38.4 µM (active)
CCCCC(CC)COC(=O)c1ccccc1C(=O)O (stereo not given) | inactive | 
CCCN(CCC)c1c([N+](=O)[O-])cc(C(F)(F)F)c(N)c1[N+](=O)[O-] |  | 13.8 µM (active)
O=C(O)c1ccccc1 | inactive | 
CCN(Cc1c(F)cccc1Cl)c1c([N+](=O)[O-])cc(C(F)(F)F)cc1[N+](=O)[O-] |  | 14.1 µM (active)
OB(O)O | inactive | 
CCCCCOC(=O)COc1cc(N2C(=O)C3=C(CCCC3)C2=O)c(F)cc1Cl | inactive | 
S=C(S)NCCNC(=S)S.[Mn+2].[S-]C([S-])=NCCN=C([S-])[S-].[Zn+2] | inactive | 
CCNc1nc(N)nc(Cl)n1 | inactive | 
CCC(C)OC(=O)N1CCCCC1CCO (stereo not given) | inactive | 
CSC(=O)c1cccc2nnsc12 | inactive | 
C[C@]12C[C@H](O)[C@H]3[C@@H](CCC4=CC(=O)CC[C@@]43C)[C@@H]1CC[C@@H]2C(=O)CO | inactive | 

Compound | outcome | AC50
CC(C)(c1ccc(O)cc1)c1ccc(O)cc1 | inactive | 
CCCCOC(=O)C(C)Oc1ccc(Oc2ccc(C(F)(F)F)cn2)cc1 (stereo not given) | inactive | 
CCOC(=O)[C@H](C)Oc1ccc(Oc2nc3ccc(Cl)cc3o2)cc1 | inactive | 
N#CSCSc1nc2ccccc2s1 |  | 8.07 µM (active) and 9.64 µM (active)
COC(=O)c1ccccc1C(=O)O | inactive | 
O=C(c1ccccc1)C1CCCCC1 | inactive | 
CCOC(=O)c1ccc(O)cc1 | inactive | 
C#C[C@]1(O)CC[C@H]2[C@@H]3CCC4=CC(=O)CC[C@@H]4[C@H]3CC[C@@]21CC | inactive | 
CC(=O)S[C@@H]1CC2=CC(=O)CC[C@]2(C)[C@H]2CC[C@@]3(C)[C@@H](CC[C@@]34CCC(=O)O4)[C@H]12 |  | 20.9 µM (active)
c1ccc(Nc2ccccc2)cc1 | inactive | 
C=CCOC(Cn1ccnc1)c1ccc(Cl)cc1Cl (stereo not given) | inactive | 
COC(=O)c1ccc(I)cc1S(=O)(=O)NC(=O)Nc1nc(C)nc(OC)n1 | inactive | 
COC(=O)CSc1cc(N=c2sc(=O)n3n2CCCC3)c(F)cc1Cl | inactive | 
CC(C)CCCCCCc1ccc(O)cc1 |  | 13.8 µM (active)
CCOC(=O)COc1cc(-n2ncc(C(F)(F)F)c(C)c2=O)c(F)cc1Cl | inactive | 
Cc1nn(C)c(Oc2ccccc2)c1C=NOCc1ccc(C(=O)OC(C)(C)C)cc1 |  | 12.6 µM (active)
CCSC(=O)N(CC(C)C)CC(C)C | inactive | 
O=C(Nc1ccc([N+](=O)[O-])cc1Cl)c1cc(Cl)ccc1O |  | 0.445 µM (active)
CCC(O)=C1C(=O)CC(C(=O)O)CC1=O (stereo not given) | inactive | 
CCCCC(CC)CN1C(=O)C2C3C=CC(C3)C2C1=O (stereo not given) |  | 3.97 µM (active)
